Measured values as given in PubChem BioAssay (Tox21).
Inconclusive results are not listed. Entries that show only a call come without a potency. Activity calls are given as the source filed them. Unless noted, calls follow the shape of the dose curve; as a rule, active = well fitted curve in the direction sought with a large enough effect in the repeat runs; inconclusive = weak or mixed curves; inactive = no such curve, though single readings can be large; an effect the other way counts as inactive or inconclusive.

Assays:
[1] = qHTS assay to identify aromatase inhibitors - cell viability counter screen (AID 743084);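 also: cells stimulated with testosterone during compound exposure; nearly all actives have a fitted effect of over 55% in size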; also: potency is read from the fitted curve at half-maximal effect
[2] = target: Aryl hydrocarbon receptor (Homo sapiens) (UniProt P35869); assay: qHTS assay to identify small molecule that activate the aryl hydrocarbon receptor (AhR) signaling pathway (AID 743085); also: nearly all actives have a fitted effect of over 15% in size; also: potency is read from the fitted curve at half-maximal effect;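 as to activation: HG2L7.5c1 human HepG2 liver cells with stably integrated DRE-driven firefly reporter; series mostly up to about 70 µM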
Procedure, shortened: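 Steps: seed HepG2-AhR-luc cells; allow 5 h at 37C; pin-transfer test compound or vehicle; incubate 24 h at 37C; add viability dye (30 min, 37C) and read fluorescence; add luciferase substrate (30 min, RT) and read luminescence.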

[3] = qHTS assay to identify small molecule that activate the aryl hydrocarbon receptor (AhR) signaling pathway - cell viability counter screen (AID 743086);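 also: HepG2 liver cells carrying the AhR DRE luciferase reporter; series mostly up to about 70 µM; nearly all actives have a fitted effect of over 45% in size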
Procedure, shortened: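 HepG2-AhR-luc (HG2L7.5c1) cells, 4000/well, were preincubated 5 h at 37C, exposed to compound in qHTS format for 24 hr at 37C, then given CellTiter-Fluor for 30 min; viability was read as fluorescence in the reporter wells.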

[4] = qHTS assay to identify small molecule antagonists of the peroxisome proliferator-activated receptor gamma (PPARg) signaling pathway - cell viability counter screen (AID 743194); conditions: Potency: co-treated with 50 nM rosiglitazone; also: nearly all actives have a fitted effect of over 55% in size; also: potency is read from the fitted curve at half-maximal effect
Procedure, shortened: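 PPARg-UAS-bla HEK293H cells were plated, rested 5 h at 37 C, then treated with compounds plus rosiglitazone (50 nM final) for 17 h at 37 C; viability was then read by CellTiter-Glo luminescence after 30 min at room temperature.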

[5] = qHTS assay for small molecule agonists of the antioxidant response element (ARE) signaling pathway (AID 743202; active = well fitted activation curve with a large enough effect in the signal ratio in the repeat runs, not every such curve was filed as active; the % refers to the signal ratio)
Procedure, shortened: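 Read-out: LiveBLAzer B/G FRET substrate fluorescence after 2 h at room temperature, following 16 h compound treatment at 37 C of HepG2 cells carrying an ARE-driven beta-lactamase reporter.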

[6] = qHTS assay for small molecule agonists of the antioxidant response element (ARE) signaling pathway - cell viability counter screen (AID 743203; calls by dose curve; also: nearly all actives have a fitted effect of over 55% in size)
Procedure, shortened: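 Following 16 hrs of compound treatment at 37C, HepG2 cells with an ARE-controlled beta-lactamase gene were lysed with CellTiter-Glo. Luminescence was read after 30 min at room temperature.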

[7] = qHTS assay for small molecule activators of the heat shock response signaling pathway - cell viability counter screen (AID 743209); also: nearly all actives have a fitted effect of over 50% in size; also: potency is read from the fitted curve at half-maximal effect
Procedure, shortened: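 Readout: CellTiter-Glo luminescence, 30 min at room temperature. System: HSE-bla HeLa cells, 1500/well, plated overnight. Treatment: compounds in DMSO, 5 h at 37 C.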

[8] = qHTS assay for small molecule activators of the heat shock response signaling pathway (AID 743210; active = well fitted activation curve with a large enough effect in the signal ratio in the repeat runs, with a control signal flat, not every such curve was filed as active; the % refers to the signal ratio; also: series mostly up to about 63 µM)
Procedure, shortened: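 HSE-bla HeLa cells (beta-lactamase reporter under heat shock response elements) were exposed to compounds for 5 h at 37 C, then loaded with LiveBLAzer B/G FRET substrate for 2.5 h at room temperature before fluorescence reading.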

[9] = qHTS assay to identify small molecule agonists of the peroxisome proliferator-activated receptor delta (PPARd) signaling pathway - cell viability counter screen (AID 743211); also: nearly all actives have a fitted effect of over 55% in size
Procedure, shortened: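 Viability of GeneBLAzer PPARd UAS-bla HEK293H cells was assessed after 17 h compound incubation at 37C, using CellTiter-Glo reagent added after the reporter read and luminescence recorded 30 min later.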

[10] = target: Peroxisome proliferator-activated receptor delta (Homo sapiens) (UniProt Q03181); assay: qHTS assay to identify small molecule agonists of the peroxisome proliferator-activated receptor delta (PPARd) signaling pathway (AID 743212; calls by dose curve)
Procedure, shortened: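 GeneBLAzer PPARd UAS-bla HEK293H cells (beta-lactamase reporter under UAS control), plated and rested 5 h at 37 C, then exposed to compounds in DMSO at 37 C; LiveBLAzer B/G FRET substrate added, 2 h room temperature, fluorescence read.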

[11] = target: Peroxisome proliferator-activated receptor delta (Homo sapiens) (UniProt Q03181); assay: qHTS assay to identify small molecule antagonists of the peroxisome proliferator-activated receptor delta (PPARd) signaling pathway (AID 743215; active = well fitted inhibition curve with a large enough effect in the signal ratio in the repeat runs, not every such curve was filed as active; the % refers to the signal ratio;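 also: cells stimulated with agonist L165041 at 300 nM final during compound exposure; series mostly up to about 62 µM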)
Procedure, shortened: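 HEK293H UAS-bla, PPARd; agonist L165041 300 nM final with cpd in DMSO; 37 C 17 h; FRET substrate, RT 2 h; fluorescence intensity.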

[12] = target: Bile acid receptor (Homo sapiens) (UniProt Q96RI1); assay: qHTS assay to identify small molecule antagonists of the farnesoid-X-receptor (FXR) signaling pathway (AID 743217; active = well fitted inhibition curve with a large enough effect in the signal ratio in the repeat runs, not every such curve was filed as active; the % refers to the signal ratio; also: potency is read from the fitted curve at half-maximal effect)
Procedure, shortened: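 GeneBLAzer FXR-UAS-bla HEK 293T, CDCA-stimulated (50 uM final). Compound treatment 16 h, 37 °C. Detection: beta-lactamase cleavage of B/G FRET substrate, fluorescence.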

[13] = qHTS assay to identify small molecule agonists of the farnesoid-X-receptor (FXR) signaling pathway - cell viability counter screen (AID 743218); also: nearly all actives have a fitted effect of over 45% in size; also: potency is read from the fitted curve at half-maximal effect
Procedure, shortened: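 Parallel cytotoxicity test: compound-treated (16 h, 37 C) HEK 293T FXR-bla reporter cells were lysed with CellTiter-Glo and luminescence recorded.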

[14] = target: Bile acid receptor (Homo sapiens) (UniProt Q96RI1); assay: qHTS assay to identify small molecule agonists of the farnesoid-X-receptor (FXR) signaling pathway (AID 743220; active = well fitted activation curve with a large enough effect in the signal ratio in the repeat runs, not every such curve was filed as active; the % refers to the signal ratio)
Procedure, shortened: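 Beta-lactamase reporter under UAS control in GeneBLAzer FXR HEK 293T cells (5000/well) measured with LiveBLAzer FRET substrate after 2 h at room temperature. Compound exposure lasted 16 h at 37C.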

[15] = qHTS assay to identify small molecule antagonists of the farnesoid-X-receptor (FXR) signaling pathway - cell viability counter screen (AID 743221; active = well fitted cell-killing curve with a large enough effect in the repeat runs, not every such curve was filed as active; also: nearly all actives have a fitted effect of over 50% in size)
Procedure, shortened: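 Quantitative HTS of the Tox21 10K library run in parallel with the beta-lactamase reporter read. HEK 293T cells carrying a UAS-driven bla reporter got compound and 50 uM CDCA (final) for 16 h; ATP-based luminescence followed.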

[16] = target: Vitamin D3 receptor (Homo sapiens) (UniProt P11473); assay: qHTS assay to identify small molecule agonists of the vitamin D receptor (VDR) signaling pathway (AID 743222; calls by dose curve)
Procedure, shortened: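 In VDR-bla cells, compound-induced beta-lactamase expression is quantified by FRET substrate fluorescence. Treatment lasts 16 h at 37C; substrate develops 2 h at room temperature.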

[17] = target: Vitamin D3 receptor (Homo sapiens) (UniProt P11473); assay: qHTS assay to identify small molecule antagonists of the vitamin D receptor (VDR) signaling pathway (AID 743223; active = well fitted inhibition curve with a large enough effect in the signal ratio in the repeat runs, not every such curve was filed as active; the % refers to the signal ratio)
Procedure, shortened: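 Fluorescence from LiveBLAzer B/G FRET substrate, read after 2 h at room temperature, reflects beta-lactamase reporter activity in VDR-bla cells treated 16 h at 37C with compounds and agonist 1alpha,25-dihydroxyvitamin D3 (3 nM final).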

[18] = qHTS assay to identify small molecule antagonists of the peroxisome proliferator-activated receptor delta (PPARd) signaling pathway - cell viability counter screen (AID 743213); also: nearly all actives have a fitted effect of over 50% in size
Procedure, shortened: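 Viability counter-screen, qHTS format: PPARd-bla HEK293H, L165041 300 nM final, 17 h compound exposure at 37 C, CellTiter-Glo luminescence after 30 min RT.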

[19] = target: Peroxisome proliferator-activated receptor gamma (Homo sapiens) (UniProt P37231); assay: qHTS assay to identify small molecule antagonists of the peroxisome proliferator-activated receptor gamma (PPARg) signaling pathway (AID 743191; calls by dose curve; also: nearly all actives have a fitted effect of over 30% in size; also: potency is read from the fitted curve at half-maximal effect)
Procedure, shortened: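 GeneBLAzer PPARg UAS-bla HEK293H cells carrying a UAS-driven beta-lactamase reporter were plated at 3000 cells/well, preincubated 5 h at 37C, then given compound for 17 h at 37C; LiveBLAzer B/G FRET substrate was read after 1 h at room temperature.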

[20] = target: Peroxisome proliferator-activated receptor gamma (Homo sapiens) (UniProt P37231); assay: qHTS assay to identify small molecule agonists of the peroxisome proliferator-activated receptor gamma (PPARg) signaling pathway (AID 743094; active = well fitted activation curve with a large enough effect in the signal ratio in the repeat runs, not every such curve was filed as active; the % refers to the signal ratio)
Procedure, shortened: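 Compounds dissolved in DMSO were added to PPARg UAS-bla HEK293H cells for 17 h at 37C, and reporter expression was quantified by fluorescence intensity after 1 h with LiveBLAzer B/G FRET substrate.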

Chain of Peroxisome proliferator-activated receptor delta (Homo sapiens) (Q03181 whole entry, looked up): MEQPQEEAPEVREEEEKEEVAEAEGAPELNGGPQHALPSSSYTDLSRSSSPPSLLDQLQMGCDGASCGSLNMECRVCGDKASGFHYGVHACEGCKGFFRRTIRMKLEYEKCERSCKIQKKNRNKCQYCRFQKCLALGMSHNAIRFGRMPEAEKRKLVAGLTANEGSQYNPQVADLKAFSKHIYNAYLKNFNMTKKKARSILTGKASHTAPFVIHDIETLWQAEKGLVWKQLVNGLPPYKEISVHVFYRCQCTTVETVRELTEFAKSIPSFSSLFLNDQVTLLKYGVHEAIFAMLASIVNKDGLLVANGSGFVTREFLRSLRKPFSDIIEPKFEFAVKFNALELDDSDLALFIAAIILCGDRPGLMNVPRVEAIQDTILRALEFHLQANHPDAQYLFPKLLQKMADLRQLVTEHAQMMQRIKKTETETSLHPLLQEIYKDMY
Chain of Aryl hydrocarbon receptor (Homo sapiens) (P35869 whole entry, looked up): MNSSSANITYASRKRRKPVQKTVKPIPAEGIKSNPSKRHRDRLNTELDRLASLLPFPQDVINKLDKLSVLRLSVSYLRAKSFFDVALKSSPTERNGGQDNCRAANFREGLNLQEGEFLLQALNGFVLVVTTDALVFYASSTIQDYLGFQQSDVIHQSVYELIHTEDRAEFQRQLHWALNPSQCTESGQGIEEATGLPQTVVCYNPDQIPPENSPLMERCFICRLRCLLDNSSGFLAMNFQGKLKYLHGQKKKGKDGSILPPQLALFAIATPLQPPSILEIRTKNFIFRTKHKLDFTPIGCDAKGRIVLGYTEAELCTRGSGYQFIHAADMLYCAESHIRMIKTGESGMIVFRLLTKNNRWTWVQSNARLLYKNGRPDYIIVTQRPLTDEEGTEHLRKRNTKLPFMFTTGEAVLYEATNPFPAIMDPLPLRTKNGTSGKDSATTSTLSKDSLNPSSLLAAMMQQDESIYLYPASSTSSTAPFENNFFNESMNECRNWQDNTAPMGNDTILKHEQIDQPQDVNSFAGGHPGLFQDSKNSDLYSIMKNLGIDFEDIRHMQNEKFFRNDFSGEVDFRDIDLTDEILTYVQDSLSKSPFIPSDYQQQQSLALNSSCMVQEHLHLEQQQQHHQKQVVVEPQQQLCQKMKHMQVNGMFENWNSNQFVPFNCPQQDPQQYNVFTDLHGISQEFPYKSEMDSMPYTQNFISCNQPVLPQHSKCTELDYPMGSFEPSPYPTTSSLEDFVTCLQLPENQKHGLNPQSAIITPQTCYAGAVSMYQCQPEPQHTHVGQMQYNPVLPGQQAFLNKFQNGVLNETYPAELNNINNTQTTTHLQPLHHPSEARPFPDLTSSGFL
Chain of Vitamin D3 receptor (Homo sapiens) (P11473 whole entry, looked up): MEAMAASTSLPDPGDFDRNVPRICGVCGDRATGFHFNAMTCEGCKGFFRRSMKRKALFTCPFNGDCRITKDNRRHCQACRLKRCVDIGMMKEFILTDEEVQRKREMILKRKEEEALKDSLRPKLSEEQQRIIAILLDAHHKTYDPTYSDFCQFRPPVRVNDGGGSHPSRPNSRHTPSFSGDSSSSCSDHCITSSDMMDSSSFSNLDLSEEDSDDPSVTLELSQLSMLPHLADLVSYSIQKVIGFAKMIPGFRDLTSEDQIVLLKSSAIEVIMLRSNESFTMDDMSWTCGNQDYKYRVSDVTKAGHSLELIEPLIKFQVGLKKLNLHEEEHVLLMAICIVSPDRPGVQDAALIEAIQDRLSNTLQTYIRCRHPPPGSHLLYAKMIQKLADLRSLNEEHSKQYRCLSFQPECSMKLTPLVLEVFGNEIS
Chain of Peroxisome proliferator-activated receptor gamma (Homo sapiens) (P37231 whole entry, looked up): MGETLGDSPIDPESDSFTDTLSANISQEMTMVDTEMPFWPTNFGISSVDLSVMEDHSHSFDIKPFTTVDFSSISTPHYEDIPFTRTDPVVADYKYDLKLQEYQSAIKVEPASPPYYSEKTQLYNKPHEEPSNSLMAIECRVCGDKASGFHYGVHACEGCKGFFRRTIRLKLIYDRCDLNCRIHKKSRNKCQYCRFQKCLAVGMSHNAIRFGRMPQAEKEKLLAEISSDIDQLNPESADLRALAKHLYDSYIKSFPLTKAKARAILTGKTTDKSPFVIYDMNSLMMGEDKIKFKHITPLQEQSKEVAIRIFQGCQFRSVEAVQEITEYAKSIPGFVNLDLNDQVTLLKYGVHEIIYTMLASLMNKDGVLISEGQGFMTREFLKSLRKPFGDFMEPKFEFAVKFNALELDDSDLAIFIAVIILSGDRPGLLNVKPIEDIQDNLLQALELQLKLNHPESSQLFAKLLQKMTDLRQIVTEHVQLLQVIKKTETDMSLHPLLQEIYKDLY
Chain of Bile acid receptor (Homo sapiens) (Q96RI1 whole entry, looked up): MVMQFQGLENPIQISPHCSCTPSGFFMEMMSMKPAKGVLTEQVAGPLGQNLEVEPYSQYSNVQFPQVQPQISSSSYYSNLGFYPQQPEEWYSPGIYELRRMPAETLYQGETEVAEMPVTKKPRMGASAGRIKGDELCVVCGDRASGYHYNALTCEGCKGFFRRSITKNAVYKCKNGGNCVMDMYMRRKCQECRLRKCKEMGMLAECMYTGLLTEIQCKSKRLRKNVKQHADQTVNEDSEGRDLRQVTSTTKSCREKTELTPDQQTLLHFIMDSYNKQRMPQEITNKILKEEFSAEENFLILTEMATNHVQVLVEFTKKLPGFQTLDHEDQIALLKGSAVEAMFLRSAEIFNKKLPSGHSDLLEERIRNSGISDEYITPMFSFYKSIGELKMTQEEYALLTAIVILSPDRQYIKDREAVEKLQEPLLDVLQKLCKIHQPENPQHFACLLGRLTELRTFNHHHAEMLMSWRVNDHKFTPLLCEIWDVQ

SMILES	Potency [1]	Potency [2]	outcome [3]	Potency [4]	Potency [5]	Potency [6]	Potency [7]	outcome [8]	Potency [9]	outcome [10]	outcome [11]	Potency [12]	Potency [13]	outcome [14]	outcome [15]	outcome [16]	outcome [17]	outcome [18]	Potency [19]	outcome [20]
CCSC(=O)N(CC)C1CCCCC1	inactive	inactive	inactive	inactive	inactive	inactive	inactive	inactive	inactive	inactive	inactive	inactive	inactive	inactive	inactive	inactive	–	–	–	–
CCc1cc2c(s1)-n1c(C)nnc1CN=C2c1ccccc1Cl	inactive	inactive	inactive	inactive	inactive	inactive	inactive	inactive	inactive	inactive	inactive	inactive	inactive	–	inactive	inactive	inactive	–	–	–
CCCCOC(=O)[C@@H](C)Oc1ccc(Oc2ccc(C#N)cc2F)cc1	inactive	inactive	inactive	inactive	–	inactive	inactive	inactive	inactive	–	–	–	–	–	inactive	inactive	inactive	–	–	–
CCCSC(=O)N(CCC)CCC	inactive	inactive	inactive	inactive	inactive	inactive	inactive	inactive	inactive	inactive	inactive	–	inactive	–	inactive	inactive	–	inactive	–	–
[As]#[In]	inactive	inactive	inactive	inactive	–	inactive	inactive	inactive	inactive	–	–	–	inactive	–	inactive	–	–	inactive	–	–
Oc1c(Cl)cccc1Cl	inactive	inactive	inactive	inactive	–	inactive	inactive	inactive	inactive	inactive	inactive	–	inactive	–	inactive	inactive	inactive	inactive	inactive	–
CCCCP(CCCC)CCCC	inactive	inactive	inactive	inactive	inactive	inactive	inactive	inactive	–	–	inactive	inactive	inactive	–	inactive	inactive	inactive	–	–	–
CC(C)[N+](=O)[O-]	inactive	inactive	inactive	inactive	inactive	inactive	inactive	inactive	inactive	inactive	inactive	inactive	inactive	inactive	inactive	inactive	inactive	–	–	–
O=c1oc2ccccc2c(O)c1C1CCCc2ccccc21 (stereo not given)	inactive	inactive	inactive	inactive	–	inactive	inactive	inactive	inactive	inactive	inactive	–	inactive	–	inactive	inactive	inactive	inactive	30.9 µM (active)	–
CC(Oc1ccc(Oc2ncc(C(F)(F)F)cc2Cl)cc1)C(=O)O (stereo not given)	inactive	inactive	inactive	inactive	–	inactive	inactive	inactive	–	–	inactive	–	21.9 µM (active)	–	–	inactive	inactive	inactive	–	–
Cc1nnc2n1-c1sc(CCC(=O)N3CCOCC3)cc1C(c1ccccc1Cl)=NC2	inactive	inactive	inactive	inactive	inactive	inactive	inactive	inactive	inactive	–	–	inactive	inactive	–	inactive	–	–	inactive	–	–
COc1cc(OC)nc(Sc2cccc(Cl)c2C(=O)O)n1	inactive	–	inactive	inactive	inactive	inactive	inactive	inactive	inactive	–	–	–	inactive	–	inactive	inactive	inactive	inactive	inactive	inactive
Nc1cc(Cl)ccc1O	inactive	29.6 µM (active)	inactive	–	–	inactive	inactive	inactive	inactive	inactive	inactive	–	inactive	–	inactive	–	inactive	–	–	–
COP(N)(=S)Oc1ccccc1C(=O)OC(C)C (stereo not given)	inactive	–	inactive	inactive	inactive	inactive	inactive	inactive	inactive	inactive	inactive	–	inactive	–	inactive	inactive	–	inactive	inactive	–
O=C(Nc1ccccc1)N(Cc1ccc(Cl)cc1)C1CCCC1	inactive	54.5 µM (active)	–	21.9 µM (active)	–	–	inactive	inactive	inactive	inactive	–	54.9 µM (active)	–	inactive	inactive	–	–	inactive	–	–
Cc1ccccc1CO[C@@H]1C[C@@]2(C(C)C)CC[C@]1(C)O2	inactive	–	inactive	inactive	inactive	inactive	inactive	inactive	inactive	inactive	inactive	–	inactive	–	inactive	inactive	inactive	–	inactive	inactive
OC(c1ccc(F)cc1)(c1cncnc1)c1ccccc1Cl (stereo not given)	inactive	–	inactive	inactive	–	inactive	inactive	inactive	inactive	inactive	inactive	–	inactive	–	inactive	–	–	inactive	–	–
C[C@H]1CCC[C@H](O)CCCCCc2cc(O)cc(O)c2C(=O)O1	43.6 µM (active)	inactive	inactive	–	–	–	inactive	–	inactive	inactive	inactive	–	inactive	–	inactive	–	–	inactive	–	–
C=CCC1=C(C)[C@@H](OC(=O)[C@@H]2[C@@H](C=C(C)C)C2(C)C)CC1=O	inactive	inactive	inactive	inactive	–	inactive	49 µM (active)	–	–	–	–	–	–	–	inactive	inactive	–	inactive	–	–
CCN(CC)c1nc(C)cc(OP(=S)(OC)OC)n1	inactive	–	inactive	inactive	–	inactive	inactive	inactive	inactive	inactive	inactive	–	–	–	inactive	inactive	–	inactive	–	inactive
